HSF1 activator: increases HSF-1 driven luciferase reporter signal | 300,000 compounds, 1.7% hits | NIH3T3-HGL HSF-1 luciferase reporter, MG132, 8 h; 100% = twice DMSO control signal | AID 504408 | activation, % at 9 µM;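 active means mean replicate activation of at least 50% with a set share of replicates each reaching 50%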
LGR2 inh: inhibitors of bursicon-induced Drosophila LGR2 receptor cAMP signaling. HEK293 LGR2, CRE-luciferase, bursicon-stimulated, 4 h. inhibition, % at 9.99 µM. 380,000 compounds, 0.35% hits. AID 720647;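 active means drop in luminescence signal, shown as inhibition above about 50% in the replicate tests, limit read from the data, passing the limit was not always enough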;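 further: agonist challenge used bursicon conditioned medium at about half maximal strength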
LMP1 NFkB inh: reduces LMP1-driven NF-kappaB luciferase signal | 350,000 compounds, 0.69% hits | AID 504558 | LMP1-induced NF-kappaB luciferase reporter cells, luminescence | inhibition, % at 12.5 µM; in the data active means inhibition above about 41%
HSF1 inhib: HSF1 inhibition; AID 2098; 300,000 compounds, 0.77% hits; NIH3T3-HGL HSE-luciferase, MG132-induced, luminescence 8 h; active compounds read low; activity change, negative = inhibition, % at 7.5 µM (by protocol);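 active means more than half of replicate wells show activity change below -50%, luminescence cut by over half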;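 further: luciferase reports HSF-1 transcriptional activity via heat shock element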
TROY signal inh: blocks TROY-dependent signaling in reporter cells; Q293 LMP1-TROYcd NF-kB luciferase reporter, 4 h; inhibition, % at 10 µM; 360,000 compounds, 0.98% hits; AID 1347056;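 active means compounds whose plate-normalised and pattern-corrected inhibition of the luciferase reporter signal at the single screening dose is 50% or more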
TWEAK Fn14 block: inhibitors of TWEAK-Fn14 interaction signaling; 360,000 compounds, 2% hits; AID 1159606; TWEAK-stimulated Fn14 reporter cells, luciferase luminescence, 8 h; inhibition, % at 10 µM; in the data active means inhibition above about 50%
A number is an active result; i = inactive; nt = no result given. The list is not random: actives were taken first. Their share in the collection is about 3.6%.

SMILES	HSF1 activator	LGR2 inh	LMP1 NFkB inh	HSF1 inhib	TROY signal inh	TWEAK Fn14 block
O=C(O)c1ccn(Cn2cnc3ccccc32)n1	i	nt	i	-75.3	i	i
CC(C)(C)C(=O)NC(=S)NNC(=O)c1sc2ccccc2c1Cl	i	nt	57	-69	86	100
O=C(Nc1ccc(OCc2ccccc2)cc1)Nc1ccccc1C(=O)NCCCN1CCOCC1	i	i	i	i	i	88.8
CCCN(CC)c1ncnc2[nH]ncc12	nt	i	43	nt	i	67
Cc1ccc(C(C#N)c2ccc3c(C(F)(F)F)cc(C(F)(F)F)nc3n2)cc1 (stereo unspecified)	i	nt	i	i	i	50.3
CC(=O)N=c1sc2cc(C)ccc2n1C	i	i	i	i	i	52
O=C(O)c1cccc2c1C(=O)c1ccccc1-2	i	i	i	i	i	i
COc1ccc(CN(C)C[C@@H]2Oc3c(NS(=O)(=O)c4ccccc4)cccc3C(=O)N([C@H](C)CO)C[C@@H]2C)cc1	nt	i	nt	nt	nt	nt
Cc1ccc(SCc2cc(-c3ccc(Cl)cc3)no2)cc1	i	nt	i	i	i	i
C[C@H](CO)N1C[C@H](C)[C@H](CN(C)C(=O)c2ccccc2)OCCCC[C@H](C)Oc2ccc(NS(=O)(=O)c3ccccc3)cc2C1=O	nt	i	nt	nt	nt	nt
CCOC(=O)c1c(NC(=O)CSc2nc3ccccc3o2)sc(C(C)=O)c1C	i	i	i	i	i	68.6
COc1ccc2c3c(n(C)c2c1)[C@H](CO)N(C(=O)C1CCC1)CC31CCN(C(=O)CN(C)C)CC1	nt	i	nt	nt	nt	nt
O=c1c2cc(Cl)ccc2[nH]c(=S)n1Cc1ccco1	i	nt	i	i	i	i
Cc1nc(NC(=O)c2csc3ccccc23)sc1C	61	i	i	i	i	i
CCC(C(=O)NC(C)(C)C)N(Cc1ccc(F)cc1)C(=O)c1snc(C(N)=O)c1N (stereo unspecified)	i	i	i	-67	i	i
O=c1[nH]nc(-c2ccccc2)c2ccccc12	i	i	i	i	i	i
Cc1cc(S(=O)(=O)c2ccc(Cl)cc2)nc(S(=O)(=O)c2ccc(Cl)cc2)c1C#N	nt	i	52	nt	57	77
O=C(NC(=S)Nc1cc(C(F)(F)F)ccc1Cl)c1ccccc1	i	nt	i	i	i	i
CCNC(=O)C[C@H]1CC[C@H]2[C@@H](COc3ccc(NC(=O)c4cc(C)on4)cc3C(=O)N2C)O1	nt	i	nt	nt	nt	nt
Cc1ccc(C)c(S(=O)(=O)N2CCN(CC(=O)N3CCc4ccccc4C3)CC2)c1	i	i	57	i	i	i
COCC#Cc1ccc2c(c1)O[C@H](CN(C)Cc1ccccc1)[C@@H](C)CN([C@H](C)CO)S2(=O)=O	nt	i	nt	nt	nt	nt
O=C(Cc1ccccc1Cl)Nc1cccc(S(=O)(=O)N2CCOCC2)c1	i	i	i	i	80.5	90.4
Cc1nc2c(ccc3nc(NC(=O)Cc4cccc5ccccc45)sc32)s1	i	i	i	-56	i	i
COc1ccc(C(O)C(CN2CCOCC2)c2ccccc2)cc1F (stereo unspecified)	i	nt	i	i	55	74
CCCNC(=O)N1CC2(C1)[C@@H](c1ccccc1)[C@@H](CO)N2Cc1cccc(F)c1	nt	i	nt	nt	nt	nt
SMILES	HSF1 activator	LGR2 inh	LMP1 NFkB inh	HSF1 inhib	TROY signal inh	TWEAK Fn14 block
COc1ccc(NC(=O)Nc2ccc3c(c2)C(=O)N([C@H](C)CO)C[C@@H](C)[C@@H](CN(C)Cc2ccncc2)OCCCC[C@@H](C)O3)cc1	nt	i	nt	nt	nt	nt
CCc1ccc2[nH]c(=O)c(CN(CCN3CCCC3)C(=O)NC3CCCCC3)cc2c1	i	nt	i	i	nt	85.5
O=C(C[C@@H]1C[C@H]2c3cc(NC(=O)C4CCOCC4)ccc3O[C@H]2[C@@H](CO)O1)NCc1ccccc1	nt	i	nt	nt	nt	nt
CC(C)(C)c1ccc(/C=C2\Oc3cc(OC(=O)N4CCOCC4)ccc3C2=O)cc1	i	nt	i	i	i	i
Cc1cc(NC(=O)CSc2cn(CCNC(=O)c3ccccc3)c3ccccc23)no1	i	nt	i	i	i	i
Cn1c(CNc2ccc(Br)cc2)nc2ccccc21	115	i	i	i	i	i
O=C(NCCc1ccc(Cl)cc1)c1ccc2c(c1)OCO2	99	i	i	i	i	i
COC(=O)c1cc(NC(=O)c2cccnc2)cc(C(=O)OC)c1	i	i	i	i	i	i
CCCN(CCC)S(=O)(=O)c1ccc(Cl)c([N+](=O)[O-])c1	i	84	i	i	i	i
C[C@H](CO)N1C[C@H](C)[C@H](CN(C)C(=O)Nc2ccc(F)cc2)OCCCC[C@H](C)Oc2ccc(NC(=O)Nc3ccc(F)cc3)cc2C1=O	nt	52.8	nt	nt	nt	nt
O=C(COC(=O)c1cccnc1)Nc1ccccc1	i	nt	i	i	i	i
CCOc1cccc(-c2c(C(=O)N/N=C(\C)c3ccccn3)nnn2-c2nonc2N)c1	i	i	65	i	i	i
C[C@@H]1CCCCO[C@H](CN(C)C(=O)c2ccccc2)[C@H](C)CN([C@H](C)CO)C(=O)c2cc(NC(=O)C3CCCCC3)ccc2O1	nt	i	nt	nt	nt	nt
CCCN(CCC)CCCNC(=O)CC(C(=O)N1CCc2ccccc21)n1ccnc1 (stereo unspecified)	i	nt	i	i	i	i
Cc1onc(-c2ccccc2)c1C(=O)Nc1cc(C(F)(F)F)ccc1N1CCOCC1	i	nt	69	i	i	i
CCOC(=O)c1c2c(n(Cc3ccccc3)c1C)C(=O)C(=O)c1ccccc1-2	99	104	i	99	65	104
C[C@H](NC(=O)C[C@@H]1C=C[C@H](NC(=O)C2CCOCC2)[C@H](CO)O1)c1ccccc1	nt	i	nt	nt	nt	nt
C[C@H](CO)N1C[C@H](C)[C@@H](CN(C)Cc2ccc(Oc3ccccc3)cc2)Oc2ccc(NC(=O)C3CCCCC3)cc2C1=O	nt	i	nt	nt	nt	nt
COc1ccc(-c2nnc(SCc3nc4ccccc4c(=O)[nH]3)o2)cc1	i	i	i	i	56	51
COc1ccccc1OCC(=O)/C=C1/N(C)c2ccccc2C1(C)C	i	i	i	i	i	i
CN(c1ncnc(N)c1[N+](=O)[O-])C1CCCCC1	i	i	i	i	52.2	81.3
N#CC(c1ccccc1)c1ccc2c(C(F)(F)F)cc(C(F)(F)F)nc2n1 (stereo unspecified)	i	nt	i	i	59.1	53.2
Cc1cccc(NC(=O)c2ccc([N+](=O)[O-])o2)c1C	i	i	i	i	i	i
CCC(=O)N1CC(=O)N2[C@H](CO)[C@H](c3ccc(C#Cc4cccc(OC)c4)cc3)[C@H]2C1	nt	i	nt	nt	nt	nt
Cc1noc(C)c1S(=O)(=O)Nc1ccc2c(c1)C(=O)N([C@H](C)CO)C[C@@H](C)[C@@H](CN(C)Cc1ccncc1)OCCCC[C@H](C)O2	nt	i	nt	nt	nt	nt
SMILES	HSF1 activator	LGR2 inh	LMP1 NFkB inh	HSF1 inhib	TROY signal inh	TWEAK Fn14 block
Cc1ccc(C2=NCCn3c2c2ccc(C(F)(F)F)cc2[n+]3[O-])cc1	i	i	i	-55	i	i
COc1cccc(NC(=S)N2CCCC2)c1	57	i	i	i	i	i
CS(=O)(=O)c1nc(-c2ccco2)cc(C(F)(F)F)n1	i	nt	nt	-74	nt	nt
COc1ccc(/C=C2/SC(=S)N(CCC(=O)N3CCN(C)CC3)C2=O)cc1	i	i	i	i	i	i
CC(C)C(=O)NC(c1cccc([N+](=O)[O-])c1)c1c(O)ccc2ccccc12 (stereo unspecified)	i	i	i	i	51	i
C[C@@H]1CN([C@H](C)CO)C(=O)c2cc(NC(=O)Nc3ccc4c(c3)OCO4)ccc2O[C@@H](C)CCCCO[C@H]1CN(C)Cc1ccncc1	nt	i	nt	nt	nt	nt
